Assay results from PubChem BioAssay AID743172 (National Center for Advancing Translational Sciences (NCATS), 2013).
Results filed as inconclusive are left out. The source made the active and inactive calls. Calls follow the shape of the dose curve; as a rule, active = well fitted activation curve with a large enough effect; inconclusive = small, poorly fitted or top-dose-only effect; inactive = no such curve, though single readings can be large or run the other way.

Assay: Extended Characterization of HPGD Inhibitors: PGE2 Assay in LNCaP Cells
Details: PGE2 HTRF level, 16 h
Source text: The central role of HPGD is to inactivate prostaglandins such as prostaglandin E2 (PGE2) or prostaglandin D2 (PGD2). These prostaglandins are involved in a number of processes, including inflammation, differentiation, and cellular signaling, which makes HPGD an important target for pharmacological intervention. A number of prostaglandins of particular biological interest have been identified as substrates of HPGD. […] Over-production of PGE2 has been reported to promote tumor-associated neovascularization, cell proliferation, and tumor growth. […] In this orthogonal assay, we set out to measure if compounds were able to increase PGE2 production NIH Chemical Genomics Center [NCGC] NIH Molecular Libraries Probe Centers Network [MLPCN] MLPCN Grant: MH084681 Assay Submitter (PI): Structural Genomics Consortium
A549 cells, LNCaP cells or media were dispensed in 384-well plates (ProxiPlate-384 Plus, PerkinElmer, Shelton, CT) at 5,000 cells/9.9 uL/well using a CappAero384 multichannel pipette (Odense, Denmark). Separately on the plate, 10 uL of PGE2 calibration standards at a starting assay concentration of 5,000 pg/mL (1:2 dilution, 12-points, n = 1, prepared in media, Cisbio, Bedford, MA) were dispensed. Compounds (100 nL, final concentration range from 41.9 nM to 100 uM) were transferred using an ATS Acoustic Liquid Dispenser (EDC Biosystems, Fremont, CA). After being mixed using an automated liquid handler (CyBio, Jena, Germany), samples were incubated (37 deg C, 5% CO2, under a humidified atmosphere) for 16 hours. PGE2 labeled conjugates were added to each well, first 5 uL of PGE2-d2, followed by 5 uL of anti-PGE2-cryptate, centrifuged (1,500 rpm, 15 sec) and incubated (RT, protected from light) for 5 hours. Time-resolved fluorescence intensity (320 nm excitation, 615 and 665 nm emission) was measured using an Envision plate reader (PerkinElmer). Data was expressed as the ratio of 665 nm/615 nm emissions. Concentration (pg/mL) of samples were calculated from a 4-parameter logistic calibration curves of the PGE2 standards.

Structure (SMILES) | Potency
Cc1cc(-c2nnc3n2CCCCC3)c(C)n1-c1ccc(Cl)cc1 | 2220 nM (active)
Cc1cc(-c2nnc3n2CCCCC3)c(C)n1-c1cccnc1 | 4430 nM (active)
COc1ccc(-n2c(C)cc(-c3nnc4n3CCCCC4)c2C)cc1 | 2800 nM (active)
Cc1cc(-c2nnc3n2CCCCC3)c(C)n1-c1ccc(C(C)(C)C)cc1 | 2220 nM (active)
